# High-throughput results: PubChem, several laboratories
# H9c2 protect = cardioprotection against H2O2-induced cell death, primary screen, uHTS, H9c2 cells, ATPLite luminescence; AID 588492, 2011; hit rate 0.63% among 360,000; H9c2 cardiomyocytes, H2O2 injury protection, 2 h; protection from H2O2 cell death, % at 20 µM;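 active means compounds giving at least 50% protection of heart cells from peroxide-induced death in the single-dose screen, raw or plate-pattern-corrected value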;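 further: 0% = DMSO wells with peroxide and 100% = DMSO wells without peroxide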
# PfG6PD inh = PfG6PD enzyme inhibitors, primary screen, biochemical, fluorescence intensity, uHTS | PfGluPho enzyme, NADPH resazurin-diaphorase fluorescence | inhibition, % at 20 µM | hit rate 0.78% among 350,000 | AID 504690, 2011;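 active means inhibition reaching at least a set limit at 20 µM in the primary screen, cut at about 59% in these data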;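 further: 0% = DMSO wells with substrate and 100% = DMSO wells lacking glucose-6-phosphate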
# PHOSPHO1 block = PubChem AID 1565. Phosphoethanolamine/phosphocholine phosphatase (Homo sapiens), Q8TCT1. recombinant PHOSPHO1, absorbance phosphatase assay. inhibition, % at 13.3 µM. hit rate 1.1% among 290,000; in the data active means inhibition above about 60%
# Target sequence (Q8TCT1 whole entry, looked up): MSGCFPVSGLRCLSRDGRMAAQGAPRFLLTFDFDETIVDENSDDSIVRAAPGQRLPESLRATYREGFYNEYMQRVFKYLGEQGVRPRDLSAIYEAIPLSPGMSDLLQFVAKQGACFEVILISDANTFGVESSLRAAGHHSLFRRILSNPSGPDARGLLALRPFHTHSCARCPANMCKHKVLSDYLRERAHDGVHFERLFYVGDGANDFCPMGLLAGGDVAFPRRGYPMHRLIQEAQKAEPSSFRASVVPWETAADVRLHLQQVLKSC
# PfM18AAP inh = PfM18AAP inhibitors, malaria aminopeptidase, primary screen, biochemical, QFRET, recombinant enzyme. H-Glu-NHMec fluorogenic cleavage. hit rate 1.2% among 290,000. M18 aspartyl aminopeptidase (Plasmodium falciparum 3D7). AID 1822, 2009. inhibition, % at 7.35 µM;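 active means inhibition above the campaign mean inhibition over all tested compounds plus 3 SD, cut at about 28% in these data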;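 further: 0% = plate median of test compound wells and 100% = 2 mM ZnCl2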
# ALR H2O2 inh = inhibitors of human ALR sulfhydryl oxidase, primary screen, biochemical, H2O2 detection, HRP-luminol luminescence, single point. FAD-linked sulfhydryl oxidase ALR (Homo sapiens), P55789. purified ALR, DTT oxidation. inhibition, % (concentration not given with the values). hit rate 3.8% among 290,000. AID 485317, 2010;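 active means mean replicate inhibition above about 79%, with every replicate also reaching it, limit read from the data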
# Target sequence (P55789 whole entry, looked up): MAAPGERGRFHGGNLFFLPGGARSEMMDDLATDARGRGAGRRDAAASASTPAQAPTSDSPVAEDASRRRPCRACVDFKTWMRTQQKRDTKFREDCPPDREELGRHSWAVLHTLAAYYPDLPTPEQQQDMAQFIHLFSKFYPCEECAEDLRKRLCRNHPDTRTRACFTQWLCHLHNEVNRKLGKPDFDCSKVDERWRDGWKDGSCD
# Active calls of the source: *; . = no result given. Shown are actives, neighbours in structure and some others; about 5.6% of the full set was active somewhere.
SMILES,H9c2 protect,PfG6PD inh,PHOSPHO1 block,PfM18AAP inh,ALR H2O2 inh
NC(N)=NCC(O)CN(c1ccccc1)c1ccccc1 (stereo unspecified),-0.9,19.6,12.1,15.9,98.6*
Cc1cc(CN(C)C(=O)CC2C(=O)NCCN2Cc2ccc(-c3ccccc3)cc2)on1 (stereo unspecified),-3.0,-7.4,6.7,8.3,0.7
O=C(CCN1c2ccccc2Sc2ccccc21)OCC(=O)N1CCN(C(=O)c2ccco2)CC1,-0.8,-3.5,13.7,10.3,91.5*
Cc1ccc(NC(=O)CSc2nc(=O)cc(N)n2-c2ccccc2)cc1,6.6,11.3,-47.7,-5.4,.
CCCCn1c(N)c(N(CCOC)C(=O)c2cnc(C)cn2)c(=O)[nH]c1=O,5.4,0.8,.,.,-3.0
O=C(Nc1ccc(F)cc1F)NC1CC1,3.8,-17.2,-40.0,1.8,-3.9
COc1cccc2cc(-c3ccnc(=S)[nH]3)oc12,.,.,-0.3,7.7,99.0*
Cc1ccc(N2CC(C(=O)Nc3nc4ccc(S(C)(=O)=O)cc4s3)CC2=O)cc1C (stereo unspecified),-3.4,-29.6,34.6,3.1,-2.7
O=C(O)CCCCCN1C(=O)/C(=C/c2cn(-c3ccccc3)nc2-c2cccs2)SC1=S,-7.0,-18.8,.,.,.
Nc1ccc(Oc2cc(N)cc(Oc3ccccc3)c2)cc1,-4.1,17.0,.,-0.1,99.5*
O=C(CSc1ncnc2ccccc12)NCCc1ccccc1,-2.1,11.1,40.1,-8.8,0.9
O=C1NC(Cc2ccc(O)cc2)c2nc3cc(F)ccc3c(=O)n2-c2cc3ccccc3cc21 (stereo unspecified),19.4,-3.9,.,.,.
COc1ccc(C(=O)Nc2cccc3cccnc23)cc1OC,25.0,10.2,-3.9,1.8,-16.3
CC1=Nc2ccc3ccccc3c2C1(C)C,-7.1,3.5,62.9*,-11.1,-17.6
Cc1nnc(C)n1/N=C/c1cc(Br)ccc1O,65.8*,11.6,11.1,-7.4,4.8
COc1ccc([N+](=O)[O-])cc1N(CC(O)CN1C(=O)NC(C)(C)C1=O)S(=O)(=O)c1ccc(C)cc1 (stereo unspecified),-3.5,-10.3,.,.,.
CCOc1ccc(NC(=O)CSc2ncn[nH]2)c([N+](=O)[O-])c1,6.0,-16.8,-9.3,29.9*,-15.4
CCOc1cc(/C=N/Nc2nc(=O)[nH]nc2C)ccc1O,-6.8,-0.4,22.8,13.7,99.0*
N#Cc1c(SCC(=O)Nc2ccc(C(F)(F)F)cc2)sc2c(O)cc(=O)[nH]c12,-0.5,-1.6,10.3,8.8,95.1*
CCC1(C(=O)O)NC(c2cc(OC)ccc2O)C2C(=O)N(Cc3ccccc3)C(=O)C21 (stereo unspecified),2.5,6.3,-2.3,-0.3,86.6*
CNC(=S)NNC(=O)c1sccc1OCc1ccc(C)cc1,1.5,12.7,74.0*,17.4,25.2
Cc1ccc(CC(=O)N(C)CC(=O)Nc2ccc(N3CCOCC3)cc2)cc1C,1.0,10.0,.,.,99.4*
Cc1cc(C)cc(N(CCC#N)C(=O)CSc2nc3ccccc3c(=O)[nH]2)c1,41.8,-10.0,.,.,-1.0
Clc1ccc(-c2nc3ccc(Br)cn3c2Cc2ccsc2)cc1,-3.7,.,.,.,.
O=c1[nH]c(CN2CCc3ccccc3C2)nc2ccccc12,32.8,10.2,28.5,1.6,-4.9
SMILES,H9c2 protect,PfG6PD inh,PHOSPHO1 block,PfM18AAP inh,ALR H2O2 inh
CN(C)c1ccc(/C=N/n2c(COc3ccccc3)n[nH]c2=S)cc1,5.8,10.8,78.7*,22.4,.
CC(CC(=O)c1ccccc1)=NCCCN=C(C)CC(=O)c1ccccc1,-0.1,-12.7,.,.,.
O=C(CSc1ccc2nnc(-c3ccc(Cl)cc3)n2n1)N1CCCc2ccccc21,24.7,3.3,-14.5,-0.1,-19.0
Cc1ccc2nc(NCc3ccccc3)[nH]c2c1,-18.3,18.4,-0.3,7.2,98.6*
Cc1cc(C)cc(OCC(=O)N(C)CC(=O)Nc2ccc(N3CCOCC3)cc2)c1,-3.4,-1.7,.,.,.
c1ccc(CN2CCC3(CC2)Nc2ccccc2CO3)cc1,4.0,-21.8,-11.3,9.6,14.9
O=C(CSc1ccc2nnc(-c3ccc(F)cc3)n2n1)N1CCCc2ccccc21,80.3*,-15.1,-20.6,-2.0,-29.4
O=C(CSc1nnc([C@@H]2CCCN2)o1)c1ccc(Cl)cc1,5.5,-7.6,73.5*,10.1,61.0
Cc1nc2c(C(=O)NCCc3ccccc3Cl)c[nH]n2c(=O)c1Cl,2.3,-9.3,3.8,-1.0,98.7*
